Our source for the growth values is PubChem BioAssay (NCI).

About 83,000 compounds went through this panel and 20% of them were active in at least one assay; those are over-represented in the sample as a whole.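 Each cell line was grown in a 96-well plate and treated with one concentration of compound for 48 hours. Values below 10 were considered active.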 Unmarked numbers belong to inactive results. Calls of active or inactive are those of the source.

Test systems include SR leukemia; RPMI-8226 leukemia; OVCAR-8 ovarian; OVCAR-5 ovarian; OVCAR-4 ovarian; SK-OV-3 ovarian; IGROV1 ovarian; OVCAR-3 ovarian; HS 578T breast; NCI/ADR-RES ovarian.
What all share (assay): NCI-60 one-dose screen, 48 h (100 = growth as untreated, 0 = no growth, -100 = all killed)
Holding throughout (conditions): 10 µM unless noted

As for `CCn1cc(C(=O)N/N=C/c2cccc(F)c2)c(=O)c2cc(F)c(N3CCNC(C)C3)c(F)c21` (stereo not given), the growth in the assay with SR leukemia is -29.2% (active); in the assay on RPMI-8226 leukemia, -42.2% (active); in the assay on OVCAR-8 ovarian it was -5.39% (active); with OVCAR-5 ovarian it was 90.2%; with OVCAR-4 ovarian, 23.8%; with SK-OV-3 ovarian it was 108%. Besides, the growth in the assay on IGROV1 ovarian is 69.4%; with OVCAR-3 ovarian it was -83.3% (active); in the assay on HS 578T breast, 81.3%; in the assay on NCI/ADR-RES ovarian, 78.3%.

As for `COc1ccc(C2C3=C(COC3=O)N(CCO)c3cc4c(cc32)OCO4)cc1OC` (stereo not given), the growth with SR leukemia was 24.3%; with RPMI-8226 leukemia, 88.8%; with OVCAR-8 ovarian it was 102%; with OVCAR-5 ovarian, 94.7%; with OVCAR-4 ovarian, 88.1%; in the assay on SK-OV-3 ovarian, 84.1%. For the same compound, the growth in the assay on IGROV1 ovarian is 60.9%; with OVCAR-3 ovarian it was 43%; in the assay with HS 578T breast, 92.4%; with NCI/ADR-RES ovarian, 94.7%.

`N=C(N)c1ccc(-c2ccc(-c3ccccc3)o2)o1`: the growth was -15% (active) in the assay on SR leukemia; 9.58% (active) in the assay with RPMI-8226 leukemia; 34.4% in the assay with OVCAR-8 ovarian; 72.8% with OVCAR-5 ovarian; 63.1% in the assay with OVCAR-4 ovarian; 45.9% in the assay on SK-OV-3 ovarian. In addition, the growth in the assay with IGROV1 ovarian is 45.3%; in the assay on OVCAR-3 ovarian, 17%; in the assay on HS 578T breast, 45.6%; in the assay on NCI/ADR-RES ovarian, 36.3%.

With `Cn1c(C#N)ccc1-c1ccc(F)c(NC(=O)c2ccc(F)cc2)c1`, the growth in the assay on SR leukemia is 29.4%; in the assay with RPMI-8226 leukemia, 70.1%; with OVCAR-8 ovarian, 95.4%; in the assay with OVCAR-5 ovarian, 85.4%; in the assay on OVCAR-4 ovarian it was 85%; with SK-OV-3 ovarian it was 80%. Besides, the growth in the assay with IGROV1 ovarian was 74.2%; with OVCAR-3 ovarian it was 77%; in the assay with HS 578T breast, 71.5%; with NCI/ADR-RES ovarian it was 76.9%.

Turning to `CC(C)(C)c1ccc(S(=O)(=O)Oc2ccc(-c3sc4cc(OS(=O)(=O)c5ccc(C(C)(C)C)cc5)ccc4c3C(=O)c3ccc(OCCN4CCCCC4)cc3)cc2)cc1`, the growth is 104% in the assay with SR leukemia; 93.6% in the assay with RPMI-8226 leukemia; 115% with OVCAR-8 ovarian; 99.4% in the assay on OVCAR-5 ovarian; 97.1% in the assay on OVCAR-4 ovarian; 88.8% in the assay on SK-OV-3 ovarian. Further, the growth is 101% in the assay with IGROV1 ovarian, 102% with OVCAR-3 ovarian, 104% with HS 578T breast and 97.9% with NCI/ADR-RES ovarian.

Consider `O=c1cc(CP(=O)(O)O)c2cc(O)c(-c3ccccc3)cc2o1`, for which the growth with SR leukemia was 95.2%; in the assay on RPMI-8226 leukemia it was 99.2%; with OVCAR-8 ovarian, 101%; in the assay on OVCAR-5 ovarian, 101%; in the assay on OVCAR-4 ovarian it was 98.5%; in the assay with SK-OV-3 ovarian, 102%. The growth in the assay on IGROV1 ovarian was 104%; with OVCAR-3 ovarian, 108%; with HS 578T breast it was 101%; in the assay on NCI/ADR-RES ovarian it was 102%.

On to `N#Cc1c(-c2ccccc2)nc2c(c(-c3ccccc3)nn2-c2ccccc2)c1-c1ccc(N2CCCCC2)cc1`, for which the growth in the assay on SR leukemia is 114%; with RPMI-8226 leukemia, 107%; in the assay on OVCAR-8 ovarian it was 98.4%; with OVCAR-5 ovarian, 102%; in the assay with OVCAR-4 ovarian, 105%; in the assay on SK-OV-3 ovarian, 104%. The growth in the assay on IGROV1 ovarian was 104%; in the assay with OVCAR-3 ovarian, 111%; with HS 578T breast it was 109%; with NCI/ADR-RES ovarian, 100%.

Consider `Cc1cc(Cl)nc(N2CCN(CCNc3ccnc4cc(Cl)ccc34)CC2)n1`, for which the growth in the assay with SR leukemia was -7.81% (active); in the assay on RPMI-8226 leukemia, 13.5%; in the assay with OVCAR-8 ovarian, 61.5%; in the assay on OVCAR-5 ovarian it was 66.6%; in the assay with OVCAR-4 ovarian, 40.1%; in the assay with SK-OV-3 ovarian, 56.9%. The growth is 61% in the assay with IGROV1 ovarian, 60.7% in the assay on OVCAR-3 ovarian, 76.8% with HS 578T breast and 45.2% with NCI/ADR-RES ovarian.

In the case of `O=C1O[C@@H](c2ccccc2Cl)[C@@H]2c3cc4c(cc3CCN12)OCO4`, the growth in the assay on SR leukemia was 100%; with RPMI-8226 leukemia, 94.4%; in the assay on OVCAR-8 ovarian, 98.7%; with OVCAR-5 ovarian it was 113%; in the assay on OVCAR-4 ovarian, 104%; in the assay on SK-OV-3 ovarian it was 119%. Also, the growth in the assay with IGROV1 ovarian was 94%; with OVCAR-3 ovarian, 100%; with HS 578T breast, 101%; in the assay on NCI/ADR-RES ovarian, 104%.

With `CCCCCCCCn1ccc2cc(NC(=O)CN=[N+]=[N-])ccc21`, the growth was 100% in the assay with SR leukemia; 99.2% in the assay with RPMI-8226 leukemia; 96.9% with OVCAR-8 ovarian; 98.2% in the assay with OVCAR-5 ovarian; 103% in the assay with OVCAR-4 ovarian; 111% with SK-OV-3 ovarian. In addition, the growth in the assay on IGROV1 ovarian is 87.2%; in the assay with OVCAR-3 ovarian it was 96%; in the assay with HS 578T breast, 101%; in the assay on NCI/ADR-RES ovarian, 116%.

Regarding `CC1(C)CC[C@]23CC[C@]4(C)[C@H](CC[C@@H]5[C@@]6(C)C/C(=C/O)C(=O)C(C)(C)[C@@H]6CC[C@]54C)[C@H]2[C@H]1OC3`, the growth in the assay on SR leukemia was 95.1%; with RPMI-8226 leukemia, 100%; in the assay on OVCAR-8 ovarian, 104%; in the assay with OVCAR-5 ovarian, 107%; with OVCAR-4 ovarian it was 111%; with SK-OV-3 ovarian it was 110%. For the same compound, the growth with IGROV1 ovarian was 106%; with OVCAR-3 ovarian, 121%; with HS 578T breast, 111%; in the assay with NCI/ADR-RES ovarian, 104%.

Consider `Cc1ccc(C)c2c1sc1nc(N3CCOCC3)c(C#N)c(=O)n12`, for which the growth in the assay on SR leukemia is 63.5%; in the assay on RPMI-8226 leukemia, 76.5%; with OVCAR-8 ovarian, 110%; in the assay on OVCAR-5 ovarian, 95.8%; in the assay on OVCAR-4 ovarian it was 76.8%; in the assay on SK-OV-3 ovarian, 99.4%. Besides, the growth was 55.9% with IGROV1 ovarian, 89.9% in the assay on OVCAR-3 ovarian, 76.4% in the assay on HS 578T breast and 92.2% with NCI/ADR-RES ovarian.

Consider `COc1ccc(Nc2ncc(I)c(NCCCNC(=O)C3CCC3)n2)cc1`, for which the growth is 0.641% (active) in the assay with SR leukemia; 11.4% in the assay on RPMI-8226 leukemia; 19.3% with OVCAR-8 ovarian; 3.96% (active) with OVCAR-5 ovarian; 42.2% with OVCAR-4 ovarian; -3.33% (active) in the assay with SK-OV-3 ovarian. Moreover, the growth in the assay on IGROV1 ovarian was -20.8% (active); in the assay with OVCAR-3 ovarian, -40.4% (active); in the assay with HS 578T breast, 17.1%; in the assay on NCI/ADR-RES ovarian, 22.2%.
